We go through seven compounds from ChEMBL document CHEMBL1961873, “Compounds: GSK PKIS; Assays: Nanosyn kinase panel” (2012).

Assay [1] addresses Glycogen synthase kinase-3 beta (Homo sapiens) (UniProt P49841). To be noted: at 1 µM.
Assay [2] concerns the target Homeodomain-interacting protein kinase 1 (Homo sapiens) (UniProt Q86Z02). The settings on record: at 0.1 µM.
For assay [3] the target is unchanged. The settings on record: at 1 µM.
The target of assay [4] is T1, Homeodomain-interacting protein kinase 4 (Homo sapiens) (UniProt Q8NE63).
T1 sequence (whole entry): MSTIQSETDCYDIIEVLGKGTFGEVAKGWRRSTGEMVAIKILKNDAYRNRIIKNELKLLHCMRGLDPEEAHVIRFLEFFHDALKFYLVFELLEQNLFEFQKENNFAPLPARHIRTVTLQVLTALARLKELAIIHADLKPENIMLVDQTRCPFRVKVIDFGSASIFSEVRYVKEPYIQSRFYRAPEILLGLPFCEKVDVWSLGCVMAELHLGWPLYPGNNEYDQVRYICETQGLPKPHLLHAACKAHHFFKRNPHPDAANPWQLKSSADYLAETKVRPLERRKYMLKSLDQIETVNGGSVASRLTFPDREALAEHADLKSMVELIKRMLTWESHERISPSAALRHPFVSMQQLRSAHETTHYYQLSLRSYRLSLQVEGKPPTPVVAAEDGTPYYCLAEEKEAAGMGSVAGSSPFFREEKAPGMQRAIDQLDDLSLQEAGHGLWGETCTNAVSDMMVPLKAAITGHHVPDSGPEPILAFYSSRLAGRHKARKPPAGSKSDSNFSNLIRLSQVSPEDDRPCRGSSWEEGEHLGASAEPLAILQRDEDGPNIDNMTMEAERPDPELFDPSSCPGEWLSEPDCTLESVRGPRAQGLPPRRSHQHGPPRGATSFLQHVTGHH
To be noted: at 0.1 µM.

Assay [5] deals with T1, Homeodomain-interacting protein kinase 4 (Homo sapiens). To be noted: at 1 µM.
Assay [6] deals with Mitogen-activated protein kinase 9 (Homo sapiens) (UniProt P45984). To be noted: at 0.1 µM.
The target is the same in assay [7]. To be noted: at 1 µM.
The target of assay [8] is Mitogen-activated protein kinase 1 (Homo sapiens) (UniProt P28482). The settings on record: at 0.1 µM.
Assay [9] shares this target. To be noted: at 1 µM.
In assay [10] the target is Mitogen-activated protein kinase 3 (Homo sapiens) (UniProt P27361). To be noted: at 0.1 µM.
For assay [11] the target is unchanged. The settings on record: at 1 µM.
The target of assay [12] is SRSF protein kinase 3 (Homo sapiens) (UniProt Q9UPE1). To be noted: at 0.1 µM.
Assay [13] has the same target. To be noted: at 1 µM.
Assay [14] has as its target Mitogen-activated protein kinase 14 (Homo sapiens) (UniProt Q16539). The settings on record: at 0.1 µM.
For assay [15] the target is unchanged. The settings on record: at 1 µM.
Assay [16] deals with Mitogen-activated protein kinase 11 (Homo sapiens) (UniProt Q15759). To be noted: at 0.1 µM.
For assay [17] the target is unchanged. To be noted: at 1 µM.
The target of assay [18] is T2, Mitogen-activated protein kinase 13 (Homo sapiens) (UniProt O15264).
T2 sequence (whole entry): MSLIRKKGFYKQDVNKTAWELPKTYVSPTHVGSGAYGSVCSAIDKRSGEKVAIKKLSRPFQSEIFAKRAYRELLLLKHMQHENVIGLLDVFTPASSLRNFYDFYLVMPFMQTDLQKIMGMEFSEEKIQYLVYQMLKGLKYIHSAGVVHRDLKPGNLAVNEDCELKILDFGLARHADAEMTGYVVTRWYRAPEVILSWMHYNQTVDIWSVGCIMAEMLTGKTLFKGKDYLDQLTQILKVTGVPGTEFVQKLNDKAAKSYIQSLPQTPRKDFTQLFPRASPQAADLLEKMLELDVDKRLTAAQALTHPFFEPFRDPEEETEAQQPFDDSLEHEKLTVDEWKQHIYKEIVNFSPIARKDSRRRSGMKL
To be noted: at 0.1 µM.

For assay [19], the target named is T2, Mitogen-activated protein kinase 13 (Homo sapiens). The settings on record: at 1 µM.
Assay [20] concerns the target T3, Mitogen-activated protein kinase 12 (Homo sapiens) (UniProt P53778).
T3 sequence (whole entry): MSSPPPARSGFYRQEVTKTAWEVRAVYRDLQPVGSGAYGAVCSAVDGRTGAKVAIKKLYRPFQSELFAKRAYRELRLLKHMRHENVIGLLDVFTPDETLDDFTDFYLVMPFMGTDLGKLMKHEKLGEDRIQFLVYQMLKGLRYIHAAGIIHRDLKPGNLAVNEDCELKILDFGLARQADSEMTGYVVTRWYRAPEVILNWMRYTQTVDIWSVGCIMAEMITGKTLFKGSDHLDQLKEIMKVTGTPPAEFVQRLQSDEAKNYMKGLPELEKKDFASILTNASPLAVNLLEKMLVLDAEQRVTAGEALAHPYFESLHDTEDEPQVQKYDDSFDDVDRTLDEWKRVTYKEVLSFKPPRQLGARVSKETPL
The settings on record: at 0.1 µM.

Chain of Mitogen-activated protein kinase 14 (Homo sapiens) (Q16539 whole entry): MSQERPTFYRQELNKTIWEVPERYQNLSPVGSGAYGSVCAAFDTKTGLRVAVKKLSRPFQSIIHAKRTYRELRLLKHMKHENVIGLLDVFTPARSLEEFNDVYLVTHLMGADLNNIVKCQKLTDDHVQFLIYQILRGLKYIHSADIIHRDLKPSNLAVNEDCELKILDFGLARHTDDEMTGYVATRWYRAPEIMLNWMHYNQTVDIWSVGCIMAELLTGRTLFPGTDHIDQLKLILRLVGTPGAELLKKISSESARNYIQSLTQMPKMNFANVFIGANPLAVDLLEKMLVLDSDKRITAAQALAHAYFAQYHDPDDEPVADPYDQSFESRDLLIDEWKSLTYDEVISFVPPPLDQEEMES
Chain of Glycogen synthase kinase-3 beta (Homo sapiens) (P49841 whole entry, looked up): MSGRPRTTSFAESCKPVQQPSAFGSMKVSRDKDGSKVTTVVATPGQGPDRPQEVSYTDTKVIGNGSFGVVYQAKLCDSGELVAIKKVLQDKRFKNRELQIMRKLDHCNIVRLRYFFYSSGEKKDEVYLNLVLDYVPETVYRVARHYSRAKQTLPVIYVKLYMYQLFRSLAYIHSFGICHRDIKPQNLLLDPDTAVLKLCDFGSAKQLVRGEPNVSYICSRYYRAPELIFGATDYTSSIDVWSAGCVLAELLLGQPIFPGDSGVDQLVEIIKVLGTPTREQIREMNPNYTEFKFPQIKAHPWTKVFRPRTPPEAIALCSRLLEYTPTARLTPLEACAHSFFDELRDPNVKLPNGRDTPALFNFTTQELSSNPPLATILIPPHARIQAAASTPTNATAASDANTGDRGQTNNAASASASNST
Chain of Mitogen-activated protein kinase 9 (Homo sapiens) (P45984 whole entry, looked up): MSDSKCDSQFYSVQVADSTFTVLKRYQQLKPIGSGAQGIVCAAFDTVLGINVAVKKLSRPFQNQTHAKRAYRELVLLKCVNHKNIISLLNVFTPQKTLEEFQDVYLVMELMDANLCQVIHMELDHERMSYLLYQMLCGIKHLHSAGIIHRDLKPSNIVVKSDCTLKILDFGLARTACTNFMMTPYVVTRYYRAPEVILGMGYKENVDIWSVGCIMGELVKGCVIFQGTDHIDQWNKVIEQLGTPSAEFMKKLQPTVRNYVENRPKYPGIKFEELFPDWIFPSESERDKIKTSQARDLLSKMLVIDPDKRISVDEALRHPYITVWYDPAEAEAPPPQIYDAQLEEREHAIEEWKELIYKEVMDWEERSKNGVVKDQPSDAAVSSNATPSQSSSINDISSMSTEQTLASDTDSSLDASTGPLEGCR
Chain of Mitogen-activated protein kinase 11 (Homo sapiens) (Q15759 whole entry): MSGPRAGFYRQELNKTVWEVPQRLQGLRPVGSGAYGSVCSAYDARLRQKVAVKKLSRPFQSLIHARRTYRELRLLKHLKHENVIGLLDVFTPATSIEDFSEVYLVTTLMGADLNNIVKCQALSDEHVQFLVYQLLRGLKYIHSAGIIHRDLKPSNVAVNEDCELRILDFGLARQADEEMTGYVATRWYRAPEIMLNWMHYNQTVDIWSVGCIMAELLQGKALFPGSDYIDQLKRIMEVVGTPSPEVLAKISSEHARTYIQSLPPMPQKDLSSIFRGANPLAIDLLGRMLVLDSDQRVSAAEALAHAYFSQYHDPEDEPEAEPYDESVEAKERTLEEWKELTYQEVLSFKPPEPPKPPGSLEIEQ
Chain of Mitogen-activated protein kinase 3 (Homo sapiens) (P27361 whole entry): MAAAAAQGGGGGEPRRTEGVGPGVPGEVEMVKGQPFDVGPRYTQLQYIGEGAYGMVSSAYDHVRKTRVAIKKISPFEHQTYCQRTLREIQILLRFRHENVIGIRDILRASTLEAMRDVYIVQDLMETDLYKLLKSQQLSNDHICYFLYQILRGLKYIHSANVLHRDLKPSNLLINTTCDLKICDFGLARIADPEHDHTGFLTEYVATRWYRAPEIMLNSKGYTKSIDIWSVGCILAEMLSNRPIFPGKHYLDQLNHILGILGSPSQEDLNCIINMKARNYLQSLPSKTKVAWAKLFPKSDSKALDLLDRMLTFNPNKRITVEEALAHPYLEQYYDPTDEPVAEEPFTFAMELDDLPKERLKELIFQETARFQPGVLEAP
Chain of Homeodomain-interacting protein kinase 1 (Homo sapiens) (Q86Z02 whole entry, looked up): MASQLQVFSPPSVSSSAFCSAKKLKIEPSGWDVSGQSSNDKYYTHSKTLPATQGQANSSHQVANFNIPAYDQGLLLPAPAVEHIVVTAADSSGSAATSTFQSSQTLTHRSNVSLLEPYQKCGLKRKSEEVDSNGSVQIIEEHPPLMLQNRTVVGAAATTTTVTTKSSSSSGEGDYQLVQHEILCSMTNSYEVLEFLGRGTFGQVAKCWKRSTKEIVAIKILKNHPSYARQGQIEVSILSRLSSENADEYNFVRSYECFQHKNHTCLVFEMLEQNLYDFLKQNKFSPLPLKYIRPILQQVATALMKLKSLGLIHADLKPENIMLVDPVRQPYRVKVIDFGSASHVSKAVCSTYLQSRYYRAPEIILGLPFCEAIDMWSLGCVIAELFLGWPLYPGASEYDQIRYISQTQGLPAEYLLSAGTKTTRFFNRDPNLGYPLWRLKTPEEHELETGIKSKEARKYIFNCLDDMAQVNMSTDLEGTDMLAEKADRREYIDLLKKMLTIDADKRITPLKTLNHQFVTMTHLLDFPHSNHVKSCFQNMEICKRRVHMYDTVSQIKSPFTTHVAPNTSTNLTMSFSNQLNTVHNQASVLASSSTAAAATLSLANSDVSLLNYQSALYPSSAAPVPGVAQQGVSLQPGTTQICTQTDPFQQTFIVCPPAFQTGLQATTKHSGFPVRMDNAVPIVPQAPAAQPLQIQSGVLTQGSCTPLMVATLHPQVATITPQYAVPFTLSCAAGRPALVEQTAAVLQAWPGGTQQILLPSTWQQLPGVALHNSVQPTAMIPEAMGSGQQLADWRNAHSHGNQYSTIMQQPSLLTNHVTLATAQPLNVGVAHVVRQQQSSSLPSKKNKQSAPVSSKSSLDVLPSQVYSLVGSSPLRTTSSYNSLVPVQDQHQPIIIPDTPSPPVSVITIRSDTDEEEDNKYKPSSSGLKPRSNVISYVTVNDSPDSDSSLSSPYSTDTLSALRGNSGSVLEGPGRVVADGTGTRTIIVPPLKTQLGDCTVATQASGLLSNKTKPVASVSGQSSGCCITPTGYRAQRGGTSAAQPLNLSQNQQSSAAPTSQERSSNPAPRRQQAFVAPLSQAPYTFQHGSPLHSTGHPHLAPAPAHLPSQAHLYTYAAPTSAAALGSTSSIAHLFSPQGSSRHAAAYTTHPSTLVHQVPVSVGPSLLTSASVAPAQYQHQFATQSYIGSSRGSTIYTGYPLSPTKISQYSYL
Chain of SRSF protein kinase 3 (Homo sapiens) (Q9UPE1 whole entry): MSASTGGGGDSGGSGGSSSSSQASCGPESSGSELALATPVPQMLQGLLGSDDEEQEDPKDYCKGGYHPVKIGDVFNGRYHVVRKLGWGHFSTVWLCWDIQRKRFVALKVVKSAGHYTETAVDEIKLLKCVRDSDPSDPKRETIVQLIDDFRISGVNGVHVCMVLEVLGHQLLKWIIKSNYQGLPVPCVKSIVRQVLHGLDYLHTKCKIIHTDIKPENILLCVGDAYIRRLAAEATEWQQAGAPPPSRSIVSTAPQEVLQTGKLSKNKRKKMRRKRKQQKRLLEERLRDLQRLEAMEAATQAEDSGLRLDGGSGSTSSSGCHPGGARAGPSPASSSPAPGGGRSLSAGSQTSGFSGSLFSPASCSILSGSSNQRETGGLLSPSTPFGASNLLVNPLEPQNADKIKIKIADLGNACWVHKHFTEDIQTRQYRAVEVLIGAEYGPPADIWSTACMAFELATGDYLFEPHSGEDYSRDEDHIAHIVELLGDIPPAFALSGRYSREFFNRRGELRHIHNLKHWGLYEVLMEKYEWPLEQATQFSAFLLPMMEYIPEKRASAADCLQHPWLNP
Chain of Mitogen-activated protein kinase 1 (Homo sapiens) (P28482 whole entry): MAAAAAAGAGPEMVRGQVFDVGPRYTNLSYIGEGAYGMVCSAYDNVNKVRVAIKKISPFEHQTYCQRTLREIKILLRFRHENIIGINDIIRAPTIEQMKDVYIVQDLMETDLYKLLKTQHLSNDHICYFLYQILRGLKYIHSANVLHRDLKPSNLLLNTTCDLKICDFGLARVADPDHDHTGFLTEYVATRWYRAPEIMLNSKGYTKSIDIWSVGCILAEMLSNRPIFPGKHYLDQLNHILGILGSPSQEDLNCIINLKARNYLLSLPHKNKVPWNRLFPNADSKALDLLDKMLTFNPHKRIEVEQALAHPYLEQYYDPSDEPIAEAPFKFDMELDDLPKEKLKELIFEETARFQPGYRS

Consider `O=C(Nc1ccc(Oc2ccc3[nH]c(NC(=O)c4ccccc4)nc3c2)cc1)Nc1cc(C(F)(F)F)ccc1F`, for which the inhibition in assay [1] is 7.73%; in assay [2], -0.21%; in assay [3], 0.17%; in assay [4], 9.12%; in assay [5], 47.7%; in assay [6], 3.43%. For the same compound, the inhibition in assay [7] was 6.62%; in assay [8] it was 2.12%; in assay [9], 2.7%; in assay [10] it was 4.31%; in assay [11] it was 3.58%; in assay [12], 4.8%. The inhibition was determined as 50.7% in assay [13]; 11.1% in assay [14]; 40% in assay [15]; 5.44% in [16]; 32.5% in assay [17]; 1.65% in assay [18]. Further, the inhibition in assay [19] was 3.87%; in [20], -0.11%.
As for `Fc1ccc(-c2c(-c3ccncc3)nc3n2CCS3)cc1`, the inhibition in [1] is 3.12%; in assay [2], -3.99%; in [3], 4.73%; in assay [4] it was -1.11%; in assay [5], 5.51%; in assay [6], 2.29%. The inhibition was 4.26% in assay [7]; 2.87% in [8]; 3.3% in assay [9]; 2.96% in assay [10]; 2.25% in assay [11]; -1.16% in assay [12]. For the same compound, the inhibition amounted to 1.49% in assay [13]; 1.13% in [14]; 10.9% in [15]; 1.9% in assay [16]; 0.65% in [17]; 3.54% in [18]. In addition, the inhibition stood at 2.65% in assay [19] and 3.9% in assay [20].
Regarding `CN(C)c1ccc2c(c1)/C(=C/Nc1ccc(S(N)(=O)=O)cc1)C(=O)N2`, the inhibition is 24.2% in [1]; 0.15% in [2]; 12% in [3]; -0.09% in assay [4]; 6.94% in assay [5]; 3.27% in assay [6]. The inhibition was 2.71% in assay [7]; 1.12% in assay [8]; 2.53% in [9]; 0.06% in [10]; 2.21% in [11]; -1.98% in [12]. Moreover, the inhibition in assay [13] is -1.04%; in assay [14], 1.18%; in assay [15], 2.39%; in assay [16], 1.4%; in assay [17], 0.72%; in [18], 6.36%. Moreover, the values for the inhibition in assay [19] and in assay [20] were 1.98% and 2.6%, respectively.
Consider `COc1cc2ncn(-c3cc(OCCc4ccccc4)c(C(N)=O)s3)c2cc1OC`, for which the inhibition is 0.1% in assay [1]; -0.4% in assay [2]; 3.92% in [3]; 2.74% in assay [4]; 19.1% in assay [5]; 4.17% in assay [6]. The inhibition in assay [7] was 3.52%; in assay [8] it was 1.47%; in assay [9] it was 3.64%; in assay [10] it was 0.38%; in [11], 0.82%; in assay [12] it was -1.68%. The inhibition in [13] turned out to be 0.18%; in assay [14], 4.09%; in assay [15], 13.1%; in assay [16], 3.65%; in assay [17], 2.87%; in assay [18] it was 4.25%. The inhibition in assay [19] was 1.8%; in assay [20], -0.53%.
For `C[C@@H](Oc1cc(-n2cnc3ccc(OC4CCN(C)CC4)cc32)sc1C(N)=O)c1ccccc1Cl`, the inhibition was -0.12% in assay [1]; -4.32% in assay [2]; 2.08% in [3]; 3.54% in assay [4]; 28.7% in [5]; 1.24% in assay [6]. Moreover, the inhibition was 5.06% in assay [7]; 5.74% in [8]; 6.64% in assay [9]; 3.11% in [10]; 4.52% in [11]; -2.03% in [12]. Also, the inhibition in assay [13] was -0.98%; in assay [14], 9.29%; in assay [15], 10.7%; in [16], 2.89%; in assay [17], 3.75%; in [18], 4.78%. The inhibition in assay [19] is 6.01%; in assay [20], 4.13%.
Take `NC(=O)c1cc(-c2ccncc2)cc(-c2ccccc2)c1N`: the inhibition is 9.17% in assay [1]; -1.44% in [2]; -0.02% in assay [3]; 1.54% in assay [4]; 4.34% in assay [5]; 5.97% in [6]. Further, the inhibition in [7] is 6.49%; in assay [8], 4%; in [9], 6.15%; in [10], 3.98%; in assay [11], 5.5%; in assay [12] it was -0.96%. In addition, the inhibition in [13] is -0.93%; in [14], 6.9%; in assay [15] it was 14.9%; in [16] it was 6.98%; in [17] it was 14.8%; in [18], 2.69%. Further, the inhibition in [19] is 5.81%; in [20] it was 0.76%.
As for `O=C(NCC1CC1)c1ccc(-c2cccc(C(=O)NC3CC3)c2)cc1`, the inhibition is 0.48% in assay [1]; -0.22% in assay [2]; 5.27% in [3]; 2.02% in [4]; 5.47% in assay [5]; 3.38% in assay [6]. In addition, the inhibition in assay [7] came to 2.6%; in assay [8], 1.42%; in assay [9] it was 1.43%; in assay [10], 1.22%; in assay [11], 0.8%; in assay [12], 1.6%. Also, the inhibition is 1.04% in assay [13]; 1.13% in [14]; 13.9% in assay [15]; 2.37% in [16]; 7.97% in assay [17]; 1.41% in assay [18]. Also, the inhibition in [19] stood at 3.97%; in [20] it was 4.08%.
